Assay results reported in PubChem BioAssay AID686978 (National Center for Advancing Translational Sciences (NCATS), 2013).
About 64,000 (15%) of roughly 420,000 compounds were called active. Inconclusive results (about 27%) are left out. Calls come from the whole dose curve; as a rule, active = well fitted inhibition curve with a large enough effect; inconclusive = small, poorly fitted or top-dose-only effect; inactive = flat fitted curve, though single readings scatter. Only a sample is shown. Where a call stands in place of a potency, no number is given.

Experiment: qHTS for Inhibitors of human tyrosyl-DNA phosphodiesterase 1 (TDP1): qHTS in cells in absence of CPT; note: nearly all actives have a fitted effect of over 55% in size
Details: DT40 Tdp1-/- hTDP1 cells, no CPT, ATP luminescence, 48 h; activity change, negative = growth inhibition: at 46.2 µM (top of the series)
Procedure, shortened: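 Growth kinetics read by CellTiter-Glo luminescence after ≥48 hr at 37 °C. Cells: DT40 Tdp1-/- stably carrying human TDP1, 400 per well, compound exposure in the absence of CPT (DMSO vehicle).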
Potency is the fitted concentration of half-maximal effect.

Row | SMILES | Potency
1 | CCN(CC(=O)N1CCCC1)S(=O)(=O)c1ccc(F)cc1 | inactive
2 | CCOC(=O)c1csc(CCNC(=O)c2oc3c(Cl)cc(C)cc3c2C)n1 | 20.6 µM (active)
3 | O=C(CC1Oc2ccccc2NC1=O)NCCCN1CCN(Cc2ccccc2)CC1 (centres undefined) | inactive
4 | Cc1cccc(CC2(O)C(=O)Nc3ccccc32)n1 (centres undefined) | inactive
5 | CC(=O)N(OCc1ccc(OC(C)C)c(Cl)c1)C(C)=O | inactive
6 | CCOCCCNC(=S)Nc1ccc2nc(N3CCN(CC)CC3)cc(C)c2c1 | inactive
7 | COC(C(=O)Nc1ccc(C(C)=O)cc1)c1ccccc1 (centres undefined) | inactive
8 | CCOC(=O)c1c(NC(=O)CSc2nnc(C)c(=O)[nH]2)sc2c1CCC2 | inactive
9 | Cc1ccc(C)c(C(C)NC(=O)C2CCCO2)c1 (centres undefined) | inactive
10 | Cc1ccc(Cn2c(=O)n(-c3ccc(C)cc3)c(=O)c3c2c2cc(C)ccc2n3C)cc1 | inactive
11 | CN1CCN(NC(=O)Nc2ccc(Br)cc2)CC1 | inactive
12 | COc1ccc(CCNC(=O)CCCn2c(=O)c3ccccc3n(Cc3ccc(F)cc3Cl)c2=O)cc1OC | inactive
13 | Cc1nc([N+](=O)[O-])cn1CC(=O)Nc1ccc2c(c1)OCO2 | inactive
14 | COc1ccc(CC(=O)N2N=C(C)CC2(O)C(F)(F)F)cc1 (centres undefined) | 3.26 µM (active)
15 | CCCCN=C1N/C(=C\c2ccco2)C(=O)N1c1ccccc1 | 29.1 µM (active)
16 | CCOc1ccc(C(=O)NC(=S)Nc2ccc(NC(=O)C(C)C)cc2)cc1[N+](=O)[O-] | inactive
17 | O=C(C[C@@H]1C/C=C\CCC(=O)OC[C@@H]2CCCN2C1=O)NCCO | inactive
18 | CCOC(=O)C(=CNNc1ccsc1C(=O)OC)C(=O)OCC | 10.3 µM (active)
19 | COc1ccc(CN(C)CCn2cc(C(=O)N3CCSCC3)nn2)cc1C | inactive
20 | C[C@@H]1CN([C@H](C)CO)C(=O)c2cc(Br)cnc2O[C@@H]1CN(C)Cc1cncnc1 | inactive
21 | Cc1ccc(S(=O)(=O)NCC(=O)Nc2ccc3c(c2)OCCO3)cc1 | inactive
22 | CN(C)S(=O)(=O)c1ccc(NC(=O)COC(=O)c2n[nH]c3ccccc23)cc1 | 13 µM (active)
23 | O=C(NCCCN1CCOCC1)c1ccccc1NS(=O)(=O)c1ccc(Br)cc1 | inactive
24 | COc1ccc(CCNC(=O)c2cc(-c3ccc4c(c3)OCO4)on2)cc1OC | inactive
25 | COc1ccc(N2C(=O)NC(NS(=O)(=O)c3ccc(Cl)cc3)(C(F)(F)F)C2=O)cc1 (centres undefined) | inactive
26 | COc1ccc(OC)c(-n2cc3c(=O)n(C)c(=O)n(C)c3c2)c1 | 14.6 µM (active)

Row | SMILES | Potency
27 | O=C(Nc1ccccc1C(=O)NCC1CCCO1)c1ccccc1F (centres undefined) | inactive
28 | CS(=O)(=O)c1ccc(C(=O)OCC(=O)NNC(=O)COc2ccc(Cl)cc2)cc1 | inactive
29 | O=C1CSC2=NCN(c3ccccc3)CN12 | inactive
30 | CC1CCN(C(=O)COC(=O)c2cc(=O)[nH]c3ccccc23)CC1 | inactive
31 | CCOC(=O)C1(Cc2ccccc2C)CCCN(S(C)(=O)=O)C1 (centres undefined) | inactive
32 | CCN1CCN(C(=O)CN(C)S(=O)(=O)c2ccc(OC)cc2)CC1 | inactive
33 | CCOC(=O)CSc1nnc(NC(=O)c2cccc(S(=O)(=O)N3CCCC3)c2)s1 | inactive
34 | O=C(NC1(C(F)(F)F)N=C2SCCN2C1=O)c1ccco1 (centres undefined) | inactive
35 | CCOc1ccc(C2c3[nH]c4ccccc4c3CCN2Cc2cccn2-c2ncccn2)cc1 (centres undefined) | 13 µM (active)
36 | COc1ccc(NC(=O)CSc2nc(N)c(-c3ccccc3)c(=O)[nH]2)cc1 | inactive
37 | O=C(c1ccc2c(c1)N(Cc1ccccc1)C(=O)c1ccccc1S2(=O)=O)N1CCC(Cc2ccccc2)CC1 | 5.8 µM (active)
38 | C/C(=N\NC(=O)C1(C)CC1(Br)Br)c1ccc(C)cc1C (centres undefined) | inactive
39 | CC1O[C@H](OC2C(COC3OC(CO)C(O)[C@H](O)C3O)OC(OC3CC[C@]4(C)C(CC[C@@]5(C)[C@@H]4C=C[C@]46OC[C@@]7(CCC(C)(C)C[C@H]74)C(O)C[C@@]56C)C3(C)C)C(O)C2O)C(O)C(O)C1O (some centres undefined) | inactive
40 | O=C(O)c1ccccc1-c1cccc2nncn12 | inactive
41 | O=C(NCc1cccnc1)C12CC3CC(CC(C3)C1)C2 | inactive
42 | CCCCC(=O)N(C)c1c(CC)nc2c(OCc3ccc(Cl)cc3Cl)cccn12 | 9.2 µM (active)
43 | CCOc1cc(NC(=S)NCc2ccco2)c(OCC)cc1NC(=O)c1ccco1 | inactive
44 | COC(=O)c1cc(NC(=O)c2nn(C)c(=O)c3ccccc23)cc(C(=O)OC)c1 | 6.51 µM (active)
45 | O=C1OCC2=C1C(c1ccccc1)CC(=O)N2c1cccc(F)c1 (centres undefined) | inactive
46 | COc1ccc(C2/C(=C(/O)c3ccc(OC(C)C)cc3)C(=O)C(=O)N2CCCN2CCOCC2)cc1 (centres undefined) | inactive
47 | COc1cc(OC)cc(C(=O)OCC(=O)Nc2sccc2C(N)=O)c1 | 18.4 µM (active)
48 | CC(C)CNc1ncnc2c1nnn2C | inactive
49 | CC(=O)Nc1ccc(NC(=S)NC(=O)/C=C/c2ccccc2)cc1 | inactive
50 | CCCC(=O)N1CCC1(C)C(=O)NS(=O)(=O)c1ccc(Cl)cc1 (centres undefined) | inactive
51 | CCCCNC(=O)C(=O)c1ccccc1NC(C)=O | inactive
52 | S=C(NCCC1=CCCCC1)Nc1ccccc1 | 23.1 µM (active)

Row | SMILES | Potency
53 | CCN1C(=O)N[C@@H](c2ccccc2)[C@H](C(C)=O)[C@H]1C | inactive
54 | COc1ccc(/C=C2\SC(=S)N(CCC(=O)N3CCOCC3)C2=O)cc1OC | inactive
55 | Cn1nc(-c2ccccc2)c(CSc2cccc(Cl)c2)c1Cl | 18.4 µM (active)
56 | Cc1cc(C(=O)CSc2nc(N)cc(=O)[nH]2)c(C)n1-c1cccc(F)c1 | 4.61 µM (active)
57 | CN(CC(=O)Nc1ccccc1Cl)C(=O)COc1cccc2c1OC(C)(C)C2 | inactive
58 | Cc1cc(N=CC2=C(O)CCCC2=O)no1 | inactive
59 | O=C(COc1nsnc1N1CCOCC1)Nc1ccccc1Cl | inactive
60 | Cc1nc(N)c(Br)c(C)c1Br | inactive
61 | Cc1nc2ccccn2c(=O)c1NC(=O)c1cccs1 | inactive
62 | CCCN1C(=O)C(Cc2nc3ccccc3c(=O)n2-c2ccccc2)c2cc(C)ccc21 (centres undefined) | inactive
63 | CN(C)c1ccc(CNC(=O)CN2C(=O)COc3ccc(S(=O)(=O)N4CCCC4)cc32)cc1 | inactive
64 | Cc1cc(C(=O)COc2ccc(Br)cc2F)c(C)n1C1CC1 | 3.26 µM (active)
65 | CN(CC(=O)Nc1c(Cl)cccc1Cl)C(=O)CNC(=O)C1CCCCC1 | inactive
66 | Cc1cccc(C)c1NC(=O)c1ccc(CN2CCc3ccccc3C2)cc1 | 20.6 µM (active)
67 | CN(C)c1ccc(S(=O)(=O)NCC(=O)NCC2CCCCC2)cc1[N+](=O)[O-] | inactive
68 | Cc1ccc(C2(C)NC(=O)N(CC(=O)N3CC(=O)Nc4ccccc43)C2=O)cc1 (centres undefined) | inactive
69 | Cc1cccc(C(=O)OCC(=O)Nc2ccc(F)cc2)c1 | inactive
70 | COc1ccc(C(=S)Nc2ccccc2)cc1 | inactive
71 | COc1cccc2cc(S(=O)(=O)c3ccc(C)cc3)/c(=N/NS(=O)(=O)c3ccc(C)cc3)oc12 | inactive
72 | O=C(Cn1nnc(-c2ccc3c(c2)OCO3)n1)NCc1ccco1 | inactive
73 | Cc1ccc(S(=O)(=O)N(CC(=O)N2CCc3ccccc3C2)c2cccc(Cl)c2)cc1 | 20.6 µM (active)
74 | CCOC(=O)c1c(C2CC2)csc1NC(=O)CSCc1c(C)noc1C | inactive
75 | OCCNc1ncnc2oc(-c3ccco3)c(-c3ccco3)c12 | 20 µM (active)
76 | COc1ccc(NC(=O)CN(C)C(=O)c2cc(C)oc2C)cc1 | inactive
77 | CS(=O)(=O)Nc1cccc(-c2cncnc2Nc2ccccc2)c1 | inactive
78 | Cc1ccc(N2CCN(C(=O)CCc3c(C)nc4c(c3C)c(=O)n(C)c(=O)n4C)CC2)c(C)c1 | inactive

Row | SMILES | Potency
79 | CCOc1ccc(NC(=O)C(=O)NCCc2csc3nc(-c4ccccc4F)nn23)cc1 | inactive
80 | COc1ccc(CCNC(=O)Cn2c(=O)n(-c3ccccc3)c(=O)c3c(C)c(C)sc32)cc1OC | inactive
81 | CC1=C(C(N)=O)C(c2ccc(F)cc2)n2nc(CCCO)nc2N1 (centres undefined) | inactive
82 | O=C(COC(=O)Cn1[nH]c(=O)c2ccccc2c1=O)Nc1ncc(Cl)cc1Cl | inactive
83 | COc1ccc(NS(=O)(=O)c2ccc(N3CCOCC3)c(NC(=O)/C=C/C(=O)O)c2)cc1 | inactive
84 | CCC(=C/c1sc2ccc3ccccc3c2[n+]1C)/C=C1\Sc2ccc3ccccc3c2N1C | 0.092 µM (active)
85 | O=C(CN1C(=O)NC2(CCc3ccccc32)C1=O)NC1CCCCC1 (centres undefined) | inactive
86 | C[C@H](NC(=O)c1ccccc1)C(=O)OCC(=O)c1c[nH]c2ccccc12 | inactive
87 | COc1ccc(S(=O)(=O)NC(=O)C2(C)CCN2C(=O)c2ccccc2CCc2ccccc2)cc1 (centres undefined) | inactive
88 | Nc1ccc(OCC(O)C[n+]2ccc(CCS(=O)(=O)[O-])cc2)cc1 (centres undefined) | inactive
89 | CC(C)c1cc(C(=O)N/N=C/c2ccoc2)c(O)c(C(C)C)c1 | inactive
90 | CCCCCn1c(CCCNC(=O)c2ccccc2OC)nc2ccccc21 | 18.4 µM (active)
91 | O=[N+]([O-])c1ccc(C=NN=Cc2ccc([N+](=O)[O-])cc2)cc1 | inactive
92 | COc1cc(/C=C2/SC(=S)N(Cc3ccccc3)C2=O)cc(OC)c1O | inactive
93 | CCOC(=O)C(=O)Nc1nc(-c2ccccc2)c(CC)s1 | inactive
94 | COc1ccc2[nH]c3ccc(OC)cc3c2c1 | inactive
95 | CC(C)CN1CC(C)C(=O)N(c2ccccc2)C1=S (centres undefined) | inactive
96 | NC(=O)C1CCN(C(=O)COc2cccc3cccnc23)CC1 | inactive
97 | C/C(=N\Nc1nc(Nc2ccccc2)nc(N2CCOCC2)n1)c1cccs1 | 20.6 µM (active)
98 | O=C(COC(=O)/C=C/c1cccc(Cl)c1)NCc1cccs1 | inactive
99 | C=O | inactive
100 | S=C(NCCc1ccccc1)N1CCCCC1 | inactive
101 | CS(=O)(=O)N1CCN=C1SCc1ccc(F)cc1 | inactive
102 | CN(CC(=O)NC1CCCC1)S(=O)(=O)c1cnc[nH]1 | inactive
103 | COc1ccc(N2C(=O)CC(SC(C)C)C2=O)cc1 (centres undefined) | inactive
104 | COc1ccc(NC(=O)C(=O)NCc2ccco2)cc1 | inactive
